The results in this text go back to PubChem BioAssay (EPA / NIEHS).

Broadly, the AC50 is the midpoint of the concentration-response curve, whichever way the signal moves.

Read-out in test [1]: Monocyte Chemoattractant Protein-1 (MCP1), CCL2 (gene 6347)
Kind of test: BSK_IMphg_MCP1: BioMAP Diversity Plus: IMphg Assay for Monocyte Chemoattractant Protein-1 (MCP1) Biomarker Activity (AID 2284253). The note with it: primary human endothelial cells with macrophages. An outline of the steps:
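ELISA readout of MCP-1 at 24 hours in IMphg co-cultures of venular endothelial cells and macrophages, normalised to DMSO; parallel cultures stained with sulforhodamine B for overt cytotoxicity.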

Read-out in test [2]: Macrophage Inflammatory Protein-1 Alpha (MIP1a), CCL3 (gene 6348)
Kind of test: BSK_IMphg_MIP1a: BioMAP Diversity Plus: IMphg Assay for Macrophage Inflammatory Protein-1 Alpha (MIP1a) Biomarker Activity (AID 2284255). The note with it: primary human endothelial cells with macrophages. The gist of the method: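 MIP-1a protein levels were quantified by ELISA after 24 h treatment of human endothelial cell–macrophage co-cultures, compared with DMSO. Parallel cultures were fixed with TCA and stained with 0.1% SRB to gauge overt cytotoxicity.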

Read-out in test [3]: Plasminogen activator inhibitor-1 (PAI1), SERPINE1 (gene 5054)
Kind of test: BSK_MyoF_PAI1: BioMAP Diversity Plus: MyoF Assay for Plasminogen activator inhibitor-1 (PAI1) Biomarker Activity (AID 2284256).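 As to outcome: PAI-1 protein level measured by ELISA in fibroblast cultures; PAI-1 read 24 h after compound addition.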 The conditions noted are these: primary human lung fibroblasts. The gist of the method:
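In this multiplexed primary-cell system, fibroblasts from human lung received compound for 24 h before ELISA detection of PAI-1; overt toxicity was checked by SRB (0.1%, TCA-fixed, 560 nm) in parallel wells.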

Read-out in a further test: CD69, CD69 (gene 969)
In words: BSK_IMphg_CD69: BioMAP Diversity Plus: IMphg Assay for CD69 Biomarker Activity (AID 2284257). The conditions noted are these: primary human endothelial cells with macrophages. An outline of the steps:
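Readout is ELISA for CD69 in primary human venular endothelial cell/macrophage co-culture, taken at 24 h post-dosing. SRB staining of parallel cultures gauged overt cytotoxicity; signal increase versus DMSO defined activity.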

Read-out in test [4]: Eotaxin 3, CCL26 (gene 10344)
In words: BSK_BF4T_Eotaxin3: BioMAP Diversity Plus: BF4T Assay for Eotaxin 3 Biomarker Activity (AID 2284258). The conditions noted are these: primary human bronchial epithelial cells with fibroblasts. An outline of the steps:
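ELISA measurement of Eotaxin-3 after 24 h chemical exposure in a bronchial epithelial/dermal fibroblast co-culture, with DMSO as baseline. Parallel SRB staining (0.1% SRB after 10% TCA fixation, 560 nm) flagged overt cytotoxicity.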

Read-out in test [5]: Monocyte Chemoattractant Protein-1 (MCP1), CCL2 (gene 6347)
Kind of test: BSK_BF4T_MCP1: BioMAP Diversity Plus: BF4T Assay for Monocyte Chemoattractant Protein-1 (MCP1) Biomarker Activity (AID 2284259). The conditions noted are these: primary human bronchial epithelial cells with fibroblasts. The gist of the method:
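MCP-1 ELISA readout taken 24 h after dosing in the BF4T system (bronchial epithelial cells plus dermal fibroblasts). Parallel SRB total-protein staining flagged cytotoxicity; DMSO served as baseline, positive fitting direction.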

Read-out in test [6]: Intercellular Adhesion Molecule 1 (ICAM1), ICAM1 (gene 3383)
Kind of test: BSK_BF4T_ICAM1: BioMAP Diversity Plus: BF4T Assay for Intercellular Adhesion Molecule 1 (ICAM1) Biomarker Activity (AID 2284260). The conditions noted are these: primary human bronchial epithelial cells with fibroblasts. An outline of the steps:
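ICAM-1 levels measured by ELISA after 24 h chemical treatment of bronchial epithelial cell/dermal fibroblast co-cultures, read against DMSO baseline. Overt cytotoxicity checked in parallel cultures by sulforhodamine B staining.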

Read-out in test [7]: Interleukin-8 (IL8), CXCL8 (gene 3576)
In words: BSK_MyoF_IL8: BioMAP Diversity Plus: MyoF Assay for Interleukin-8 (IL8) Biomarker Activity (AID 2284261). The note with it: primary human lung fibroblasts. An outline of the steps: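 DMSO-normalised, upward-fitted IL-8 ELISA signal; human lung fibroblasts, 24 h chemical treatment.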

Read-out in the next test: CD90, THY1 (gene 7070)
In words: BSK_BF4T_CD90: BioMAP Diversity Plus: BF4T Assay for CD90 Biomarker Activity (AID 2284262). The conditions noted are these: primary human bronchial epithelial cells with fibroblasts. The gist of the method: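 CD90 levels by ELISA after 24 h treatment of human bronchial epithelial cell/dermal fibroblast cultures, analysed versus DMSO. Overt cytotoxicity checked in parallel cultures by sulforhodamine B staining.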

Read-out in test [8]: Interleukin-8 (IL8), CXCL8 (gene 3576)
Kind of test: BSK_KF3CT_IL8: BioMAP Diversity Plus: KF3CT Assay for Interleukin-8 (IL8) Biomarker Activity (AID 2284254). The note with it: primary human keratinocytes with fibroblasts. An outline of the steps: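 Using parallel SRB-stained cultures to flag overt toxicity, the study quantified IL-8 by ELISA in human keratinocyte–foreskin fibroblast co-cultures 24 h after dosing, with DMSO as negative control and baseline.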

Where “and” joins values, the source holds several entries; their conditions need not be identical. Equal values may be shown once. A structure can be active in one record and inactive in another. Calls of active or inactive are those of the source. The calls were made as follows: active = hit-call score of the fitted dose curve at least 0.9, where 1 is the maximum; inactive = score below 0.9.

For `OCC(F)(F)C(F)(F)C(F)(F)C(F)F`, the outcome in test [1] was “inactive”; in test [2], “inactive”; in [3] it was “inactive”; in the test with CD69, CD69 (gene 969), “inactive”; in test [4] it was “inactive”; in test [5], “inactive”. The outcome in test [6] and in test [7] was inactive.

As for `C=C(C)C(=O)OCCC(F)(F)C(F)(F)C(F)(F)C(F)(F)C(F)(C(F)(F)F)C(F)(F)F`, the outcome in [1] is “inactive”; in test [2], “inactive”; in [3], “inactive”; with CD69, CD69 (gene 969), “inactive”; in [4], “inactive”; in test [5], “inactive”. The outcome in test [6] is “inactive”; in test [7], “inactive”; with CD90, THY1 (gene 7070), “inactive”.

For `C=CC(=O)OCC(F)(F)C(F)(F)C(F)(F)C(F)(F)COC(=O)C=C`, the AC50 in test [1] was 30 µM (active); in test [3], 15.4 µM (active) and 16.7 µM (active); with CD69, CD69 (gene 969), 30 µM (active); in test [4] it was 21.9 µM (active) and 30 µM (active); in test [5], 11.2 µM (active) and 15.5 µM (active); in test [6] it was 9.07 µM (active) and 16.9 µM (active). Further, the AC50 in test [7] is 19.5 µM (active) and 13.8 µM (active). For the same compound, the result in [2] was inactive.

On to `O=C(O)C(F)(F)C(F)(F)C(F)(F)C(F)(F)C(F)(F)C(F)(F)C(F)(F)C(F)(F)C(F)(F)C(F)F`, for which the AC50 in test [1] was 49.5 µM (active) and 48.9 µM (active); in test [3], 23.6 µM (active); in the test with CD69, CD69 (gene 969) it was 30 µM (active); in test [4] it was 5.95 µM (active); in test [5], 13.3 µM (active) and 3.36 µM (active); in test [6] it was 25.6 µM (active) and 17.8 µM (active). Further, the outcome was “inactive” in test [2]; “inactive” in test [3]; “inactive” with CD69, CD69 (gene 969); “inactive” in test [4]; “inactive” in test [7].

For `FC(F)(F)C(F)(F)C(F)(F)C(F)(F)C(F)(F)C(F)(F)CC1CO1` (stereo unspecified), the outcome in test [1] was “inactive”; in [2] it was “inactive”; in [3] it was “inactive”; in the test with CD69, CD69 (gene 969), “inactive”; in test [4], “inactive”; in [5] it was “inactive”. The outcome in test [6] and in test [7] was inactive.

In the case of `C=CC(F)(F)C(F)(F)C(F)(F)C(F)(F)C(F)(F)C(F)(F)C(F)(F)C(F)(F)C=C`, the outcome in test [1] was “inactive”; in test [8] it was “inactive”; in test [2], “inactive”; in test [3] it was “inactive”; in the test with CD69, CD69 (gene 969) it was “inactive”; in test [4], “inactive”. For the same compound, the outcome in [6] and in test [7] was inactive.

As for `N=C(N)C(F)(F)C(F)(F)C(F)(F)C(F)(F)C(F)(F)C(F)(F)C(F)(F)F`, the outcome in test [1] is “inactive”; in test [2] it was “inactive”; in test [3], “inactive”; with CD69, CD69 (gene 969), “inactive”; in [4], “inactive”; in test [6], “inactive”. The outcome is “inactive” in test [7] and “inactive” with CD90, THY1 (gene 7070). Moreover, in [4], the AC50 is 38.9 µM (active).

For `O=S(=O)(OCC(F)F)C(F)(F)F`, the outcome was “inactive” in [1]; “inactive” in test [8]; “inactive” in test [2]; “inactive” in [3]; “inactive” in the test with CD69, CD69 (gene 969); “inactive” in test [4]. The result in test [5], in test [6] and in [7] was inactive.

`OCCCC(F)(F)C(F)(F)C(F)(F)C(F)(F)C(F)(F)C(F)(F)C(F)(F)F`: the concentration at half-maximal activity (AC50) in [1] is 52 µM (active) and 24.2 µM (active); in test [2], 37.5 µM (active); in [3] it was 51.2 µM (active) and 52.2 µM (active); with CD69, CD69 (gene 969), 50 µM (active); in [4], 52.3 µM (active); in test [5] it was 38.4 µM (active) and 43.2 µM (active). The concentration at half-maximal activity (AC50) is 23.7 µM (active) and 34 µM (active) in test [6]; 58.5 µM (active) in test [7]. In addition, the outcome in [2] is “inactive”; with CD69, CD69 (gene 969), “inactive”; in [4], “inactive”; in test [7], “inactive”.

For `COC(=O)CCC(F)(F)C(F)(F)C(F)(F)C(F)(F)F`, the outcome was “inactive” in test [1]; “inactive” in test [8]; “inactive” in [2]; “inactive” in [3]; “inactive” in the test with CD69, CD69 (gene 969); “inactive” in test [4]. The outcome in [6] was “inactive”; in [7] it was “inactive”; with CD90, THY1 (gene 7070), “inactive”.

`O=S(=O)(OCCOC(F)(F)F)C(F)(F)F`: the outcome in test [1] was “inactive”; in test [2], “inactive”; in [3], “inactive”; with CD69, CD69 (gene 969), “inactive”; in [4], “inactive”; in test [5] it was “inactive”. Further, the outcome in [6] and in test [7] was inactive.

As for `OCC(F)(F)C(F)(F)C(F)(F)C(F)(F)C(F)(F)C(F)(F)F`, the outcome in test [1] was “inactive”; in test [8], “inactive”; in test [2], “inactive”; in test [3], “inactive”; with CD69, CD69 (gene 969) it was “inactive”; in test [4], “inactive”. The outcome in test [6] and in test [7] was inactive.

For the compound `FC(F)(I)C(F)(F)C(F)(F)C(F)(F)I`, the outcome was “inactive” in [1]; “inactive” in test [2]; “inactive” in the test with CD69, CD69 (gene 969); “inactive” in test [4]. Also, the concentration at half-maximal activity (AC50) in test [3] was 55.6 µM (active) and 46 µM (active) and 56.7 µM (active); in the test with CD69, CD69 (gene 969), 10.1 µM (active); in test [4], 57.1 µM (active) and 50.6 µM (active); in [6], 45.7 µM (active) and 47.8 µM (active) and 51.6 µM (active); in test [7], 57.5 µM (active) and 48 µM (active) and 48.5 µM (active).
